The whole screen tested about 5,500 compounds, of which about 2,000 (36%) were called active. Roughly 18% stayed inconclusive and do not appear here. No stated cut-off is given here; in the data, active means normalized growth mostly below about 0.91 (no sharp cut-off); inconclusive means no clear call, values can overlap the other calls; inactive means mostly above about 0.92. Some of the results follow.
Experiment: chemical genetic growth profiling, strain panel (AID 1159580);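 further: tested at 20 µM; growth read once vehicle control cultures reached saturation at 30 °C; 1 = growth at the plate median or of vehicle wells; lower values mean less growth of the strain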
Settings: growth OD

Measured: normalized growth

COc1cc(O)c2c(=O)cc(-c3ccc(O)cc3)oc2c1
inactive: S. cerevisiae deletion strains, locus YBR021W, strain FUR4, active compounds read low 1.02 | S. cerevisiae deletion strains, locus YBR229C, strain ROT2, active compounds read low 1 | S. cerevisiae deletion strains, locus YCL029C, strain bik1, active compounds read low 1 | S. cerevisiae deletion strains, locus YDL035C, strain GPR1, active compounds read low 1 | S. cerevisiae deletion strains, locus YDL074C, strain BRE1, active compounds read low 1.01 | S. cerevisiae deletion strains, locus YDL101C, strain DUN1, active compounds read low 1.02 | S. cerevisiae deletion strains, locus YDL185W, strain tfp1, active compounds read low 1.02 | S. cerevisiae deletion strains, locus YDL192W, strain arf1, active compounds read low 1.05 | S. cerevisiae deletion strains, locus YDR101C, strain arx1, active compounds read low 1.03 | S. cerevisiae deletion strains, locus YDR162C, strain NBP2, active compounds read low 1.06 | S. cerevisiae deletion strains, locus YDR318W, strain mcm21, active compounds read low 1.02 | S. cerevisiae deletion strains, locus YDR388W, active compounds read low 0.994 | S. cerevisiae deletion strains, locus YDR502C, strain sam2, active compounds read low 1 | S. cerevisiae deletion strains, locus YEL061C, strain CIN8, active compounds read low 1 | S. cerevisiae deletion strains, locus YER110C, active compounds read low 1.02 | S. cerevisiae deletion strains, locus YER155C, strain BEM2, active compounds read low 1.04 | S. cerevisiae deletion strains, locus YER167W, strain BCK2, active compounds read low 1.02 | S. cerevisiae deletion strains, locus YGL078C, strain dbp3, active compounds read low 1.03 | S. cerevisiae deletion strains, locus YGL086W, strain mad1, active compounds read low 1 | S. cerevisiae deletion strains, locus YGL248W, strain PDE1, active compounds read low 1.02 | S. cerevisiae deletion strains, locus YGR135W, strain pre9, active compounds read low 1.04 | S. cerevisiae deletion strains, locus YGR252W, strain gcn5, active compounds read low 0.949 | S. cerevisiae deletion strains, locus YHR030C, strain SLT2, active compounds read low 1.01 | S. cerevisiae deletion strains, locus YHR079C, strain IRE1 (second series), active compounds read low 1.01 | S. cerevisiae deletion strains, locus YHR094C, strain hxt1, active compounds read low 0.996 | S. cerevisiae deletion strains, locus YHR129C, strain ARP1, active compounds read low 1.01 | S. cerevisiae deletion strains, locus YHR200W, strain rpn10, active compounds read low 1.07 | S. cerevisiae deletion strains, locus YIL066C, strain RNR3, active compounds read low 1.02 | S. cerevisiae deletion strains, locus YIL073C, strain SPO22, active compounds read low 1.02 | S. cerevisiae deletion strains, locus YIL125W, strain kgd1, active compounds read low 1.02 | S. cerevisiae deletion strains, locus YJL095W, strain BCK1, active compounds read low 1.05 | S. cerevisiae deletion strains, locus YJL134W, strain LCB3, active compounds read low 0.997 | S. cerevisiae deletion strains, locus YJL168C, strain set2, active compounds read low 1 | S. cerevisiae deletion strains, locus YJL187C, strain SWE1 (second series), active compounds read low 1.02 | S. cerevisiae deletion strains, locus YJR043C, strain POL32, active compounds read low 1 | S. cerevisiae deletion strains, locus YJR075W, strain HOC1, active compounds read low 1 | S. cerevisiae deletion strains, locus YKL009W, strain mrt4, active compounds read low 0.981 | S. cerevisiae deletion strains, locus YKL068W, active compounds read low 1 | S. cerevisiae deletion strains, locus YKL085W, strain MDH1 (second series), active compounds read low 0.994 | S. cerevisiae deletion strains, locus YKL085W, strain MDH1, active compounds read low 0.994 | S. cerevisiae deletion strains, locus YKR001C, strain vps1, active compounds read low 1.01 | S. cerevisiae deletion strains, locus YLR039C, strain RIC1, active compounds read low 1.07 | S. cerevisiae deletion strains, locus YLR058C, strain SHM2, active compounds read low 1.01 | S. cerevisiae deletion strains, locus YLR102C, strain apc9, active compounds read low 1.04 | S. cerevisiae deletion strains, locus YLR262C, strain YPT6, active compounds read low 1.07 | S. cerevisiae deletion strains, locus YLR268W, strain sec22, active compounds read low 1.01 | S. cerevisiae deletion strains, locus YLR330W, strain CHS5, active compounds read low 0.997 | S. cerevisiae deletion strains, locus YLR342W, strain FKS1 (second series), active compounds read low 1.01 | S. cerevisiae deletion strains, locus YLR371W, strain rom2, active compounds read low 1.03 | S. cerevisiae deletion strains, locus YLR418C, strain cdc73, active compounds read low 0.998 | S. cerevisiae deletion strains, locus YML016C, strain PPZ1, active compounds read low 0.994 | S. cerevisiae deletion strains, locus YML032C, strain rad52, active compounds read low 0.996 | S. cerevisiae deletion strains, locus YML124C, strain tub3, active compounds read low 1.02 | S. cerevisiae deletion strains, locus YMR078C, strain ctf18, active compounds read low 1.02 | S. cerevisiae deletion strains, locus YMR223W, strain ubp8, active compounds read low 1.04 | S. cerevisiae deletion strains, locus YMR307W, strain GAS1, active compounds read low 0.907 | S. cerevisiae deletion strains, locus YNL067W, strain RPL9B, active compounds read low 1.03 | S. cerevisiae deletion strains, locus YNL233W, strain BNI4, active compounds read low 1.02 | S. cerevisiae deletion strains, locus YNL250W, strain rad50, active compounds read low 1.02 | S. cerevisiae deletion strains, locus YNL271C, strain bni1, active compounds read low 1.04 | S. cerevisiae deletion strains, locus YNL298W, strain CLA4, active compounds read low 0.963 | S. cerevisiae deletion strains, locus YNL307C, strain MCK1, active compounds read low 0.994 | S. cerevisiae deletion strains, locus YNR052C, strain pop2, active compounds read low 1.01 | S. cerevisiae deletion strains, locus YOL006C, strain TOP1, active compounds read low 1.04 | S. cerevisiae deletion strains, locus YOL012C, strain htz1 0.814 | S. cerevisiae deletion strains, locus YOL147C, strain pex11, active compounds read low 1.02 | S. cerevisiae deletion strains, locus YOR061W, strain CKA2, active compounds read low 1 | S. cerevisiae deletion strains, locus YOR069W, strain VPS5, active compounds read low 0.999 | S. cerevisiae deletion strains, locus YOR136W, strain idh2, active compounds read low 0.993 | S. cerevisiae deletion strains, locus YOR144C, strain elg1, active compounds read low 1.04 | S. cerevisiae deletion strains, locus YOR184W, strain ser1, active compounds read low 1.07 | S. cerevisiae deletion strains, locus YOR316C, strain cot1, active compounds read low 1.02 | S. cerevisiae deletion strains, locus YPL055C, strain LGE1, active compounds read low 1.02 | S. cerevisiae deletion strains, locus YPR119W, strain clb2, active compounds read low 1.01 | S. cerevisiae deletion strains, locus YPR141C, strain kar3, active compounds read low 1.08 | S. cerevisiae deletion strains, locus YPR163C, strain tif3, active compounds read low 0.996 | S. cerevisiae deletion strains, locus YPR167C, strain met16, active compounds read low 1.02 | S. cerevisiae deletion strains, strain wtn01, active compounds read low 1.02 | S. cerevisiae strains, strain wild type, active compounds read low 1.01
active: S. cerevisiae deletion strains, locus YIR030C, strain dcg1, active compounds read low 1.08 [resistant]

COc1cc(-c2cc(=O)c3c(O)c(OC)c(OC)c(OC)c3o2)cc(OC)c1OC
inactive: S. cerevisiae deletion strains, locus YAL021C, strain ccr4, active compounds read low 1.01 | S. cerevisiae deletion strains, locus YAL026C, strain drs2, active compounds read low 1.01 | S. cerevisiae deletion strains, locus YAL030W, strain snc1, active compounds read low 1.01 | S. cerevisiae deletion strains, locus YBL061C, strain skt5, active compounds read low 1.01 | S. cerevisiae deletion strains, locus YBR009C, strain hhf1, active compounds read low 1.01 | S. cerevisiae deletion strains, locus YBR023C, strain chs3, active compounds read low 1.01 | S. cerevisiae deletion strains, locus YBR171W, strain sec66, active compounds read low 1.01 | S. cerevisiae deletion strains, locus YBR231C, strain swc5, active compounds read low 1.01 | S. cerevisiae deletion strains, locus YBR279W, strain paf1, active compounds read low 0.998 | S. cerevisiae deletion strains, locus YCL011C, strain gbp2, active compounds read low 1.01 | S. cerevisiae deletion strains, locus YCL016C, strain dcc1, active compounds read low 1.01 | S. cerevisiae deletion strains, locus YCL061C, strain MRC1, active compounds read low 1.03 | S. cerevisiae deletion strains, locus YCL069W, strain vba3, active compounds read low 1.01 | S. cerevisiae deletion strains, locus YCR088W, strain abp1, active compounds read low 1.01 | S. cerevisiae deletion strains, locus YDL005C, strain med2, active compounds read low 1.02 | S. cerevisiae deletion strains, locus YDL040C, strain nat1, active compounds read low 1.01 | S. cerevisiae deletion strains, locus YDR001C, strain nth1, active compounds read low 1.01 | S. cerevisiae deletion strains, locus YDR069C, strain doa4, active compounds read low 1.02 | S. cerevisiae deletion strains, locus YDR137W, strain rgp1, active compounds read low 0.997 | S. cerevisiae deletion strains, locus YDR159W, strain sac3, active compounds read low 1.03 | S. cerevisiae deletion strains, locus YDR195W, strain ref2 1.02 | S. cerevisiae deletion strains, locus YDR297W, strain sur2, active compounds read low 1.01 | S. cerevisiae deletion strains, locus YDR334W, strain swr1, active compounds read low 1.01 | S. cerevisiae deletion strains, locus YDR335W, strain msn5, active compounds read low 1.03 | S. cerevisiae deletion strains, locus YDR392W, strain spt3, active compounds read low 0.97 | S. cerevisiae deletion strains, locus YEL003W, strain gim4, active compounds read low 1.01 | S. cerevisiae deletion strains, locus YEL037C, strain rad23, active compounds read low 1.01 | S. cerevisiae deletion strains, locus YEL061C, strain CIN8 (second series), active compounds read low 1.01 | S. cerevisiae deletion strains, locus YER015W, strain faa2, active compounds read low 1.01 | S. cerevisiae deletion strains, locus YER016W, strain bim1, active compounds read low 1.02 | S. cerevisiae deletion strains, locus YER111C, strain swi4, active compounds read low 1 | S. cerevisiae deletion strains, locus YER155C, strain BEM2 (second series), active compounds read low 1 | S. cerevisiae deletion strains, locus YFR010W, strain ubp6, active compounds read low 1.01 | S. cerevisiae deletion strains, locus YGL167C, strain pmr1, active compounds read low 1.02 | S. cerevisiae deletion strains, locus YGL173C, strain kem1, active compounds read low 1.01 | S. cerevisiae deletion strains, locus YGL227W, strain vid30, active compounds read low 1.01 | S. cerevisiae deletion strains, locus YGL240W, strain doc1, active compounds read low 1.04 | S. cerevisiae deletion strains, locus YGL253W, strain hxk2, active compounds read low 1 | S. cerevisiae deletion strains, locus YHR013C, strain ard1, active compounds read low 1 | S. cerevisiae deletion strains, locus YHR027C, strain rpn1, active compounds read low 1.01 | S. cerevisiae deletion strains, locus YHR142W, strain chs7, active compounds read low 0.99 | S. cerevisiae deletion strains, locus YJL092W, strain hpr5, active compounds read low 1.02 | S. cerevisiae deletion strains, locus YJL095W, strain BCK1 (second series), active compounds read low 1.01 | S. cerevisiae deletion strains, locus YJL115W, strain asf1, active compounds read low 1.01 | S. cerevisiae deletion strains, locus YJL129C, strain trk1, active compounds read low 1 | S. cerevisiae deletion strains, locus YJL154C, strain vps35, active compounds read low 1.01 | S. cerevisiae deletion strains, locus YJL164C, strain tpk1, active compounds read low 0.999 | S. cerevisiae deletion strains, locus YJL166W, strain qcr8, active compounds read low 1.01 | S. cerevisiae deletion strains, locus YJL187C, strain SWE1, active compounds read low 1.01 | S. cerevisiae deletion strains, locus YKL160W, strain elf1, active compounds read low 1.01 | S. cerevisiae deletion strains, locus YKR026C, strain gcn3, active compounds read low 1.01 | S. cerevisiae deletion strains, locus YKR091W, strain srl3, active compounds read low 1.01 | S. cerevisiae deletion strains, locus YLL001W, strain dnm1, active compounds read low 1.02 | S. cerevisiae deletion strains, locus YLL026W, active compounds read low 1.01 | S. cerevisiae deletion strains, locus YLL041C, strain sdh2, active compounds read low 1.01 | S. cerevisiae deletion strains, locus YLR027C, strain aat2, active compounds read low 1.01 | S. cerevisiae deletion strains, locus YLR221C, strain rsa3, active compounds read low 1 | S. cerevisiae deletion strains, locus YLR258W, strain gsy2, active compounds read low 1.01 | S. cerevisiae deletion strains, locus YLR262C, strain YPT6 (second series), active compounds read low 1.01 | S. cerevisiae deletion strains, locus YLR320W, strain mms22, active compounds read low 1.02 | S. cerevisiae deletion strains, locus YLR342W, strain FKS1, active compounds read low 1.02 | S. cerevisiae deletion strains, locus YLR357W, strain rsc2, active compounds read low 0.994 | S. cerevisiae deletion strains, locus YLR370C, strain arc18, active compounds read low 1.02 | S. cerevisiae deletion strains, locus YLR384C, strain iki3, active compounds read low 1.01 | S. cerevisiae deletion strains, locus YML120C, strain ndi1, active compounds read low 1 | S. cerevisiae deletion strains, locus YMR058W, strain fet3, active compounds read low 1 | S. cerevisiae deletion strains, locus YMR125W, strain sto1, active compounds read low 0.999 | S. cerevisiae deletion strains, locus YMR129W, active compounds read low 1.01 | S. cerevisiae deletion strains, locus YMR205C, strain PFK2, active compounds read low 1.02 | S. cerevisiae deletion strains, locus YMR231W, strain pep5, active compounds read low 1.01 | S. cerevisiae deletion strains, locus YNL071W, strain lat1, active compounds read low 1 | S. cerevisiae deletion strains, locus YNL209W, strain ssb2, active compounds read low 1 | S. cerevisiae deletion strains, locus YNL248C, strain rpa49, active compounds read low 1 | S. cerevisiae deletion strains, locus YNL322C, strain KRE1 (second series), active compounds read low 1.02 | S. cerevisiae deletion strains, locus YNR049C, strain mso1, active compounds read low 1.01 | S. cerevisiae deletion strains, locus YOR001W, strain rrp6, active compounds read low 0.999 | S. cerevisiae deletion strains, locus YOR070C, strain gyp1, active compounds read low 1 | S. cerevisiae deletion strains, locus YOR080W, strain dia2, active compounds read low 1.01 | S. cerevisiae deletion strains, locus YOR083W, strain WHI5, active compounds read low 0.995 | S. cerevisiae deletion strains, locus YOR106W, strain vam3, active compounds read low 1 | S. cerevisiae deletion strains, locus YOR265W, strain rbl2, active compounds read low 1.01 | S. cerevisiae deletion strains, locus YOR270C, strain vph1, active compounds read low 0.99 | S. cerevisiae deletion strains, locus YOR290C, strain snf2, active compounds read low 0.933 | S. cerevisiae deletion strains, locus YPL051W, strain arl3, active compounds read low 1 | S. cerevisiae deletion strains, locus YPL078C, strain atp4, active compounds read low 0.999 | S. cerevisiae deletion strains, locus YPL106C, strain sse1, active compounds read low 1.03 | S. cerevisiae deletion strains, locus YPL240C, strain hsp82, active compounds read low 1.01
